# Data as given in paper PMC7862700, “An all-to-all approach to the identification of sequence-specific readers for epigenetic DNA modifications on cytosine”.
# Tests used:
# Test in all cases: DAPPL (digital affinity profiling via proximity ligation, sequencing); 10 mM Tris-HCl pH 7.5, 50 mM NaCl, 1 mM DTT, 4% glycerol, room temperature, 30 min; GST-TFs on glutathione beads, 16-mer random dsDNA library, 0.1% formaldehyde crosslink after washing; high values mean tight binding
# FLI1 = molecular target: T1, FLI1 (Homo sapiens, UniProt Q01543 1-452); details: protein: recombinant; tags: N-terminal GST; dsDNA, one strand shown
# T1 sequence: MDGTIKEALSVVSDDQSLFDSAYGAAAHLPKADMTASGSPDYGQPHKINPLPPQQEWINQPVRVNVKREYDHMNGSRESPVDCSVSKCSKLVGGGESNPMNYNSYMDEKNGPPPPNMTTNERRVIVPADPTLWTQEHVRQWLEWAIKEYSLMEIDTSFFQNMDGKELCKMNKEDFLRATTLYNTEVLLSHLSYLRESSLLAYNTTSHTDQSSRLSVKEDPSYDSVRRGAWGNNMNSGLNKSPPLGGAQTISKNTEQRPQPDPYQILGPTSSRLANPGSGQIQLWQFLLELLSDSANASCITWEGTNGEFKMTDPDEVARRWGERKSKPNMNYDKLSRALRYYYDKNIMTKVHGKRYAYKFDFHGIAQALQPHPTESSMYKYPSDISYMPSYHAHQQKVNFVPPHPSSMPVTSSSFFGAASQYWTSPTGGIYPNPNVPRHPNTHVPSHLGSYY
# Summary of the method: (§1)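 GST fusions of human transcription factors were expressed in yeast and captured with glutathione beads. Once given DNA barcodes and pooled alongside a tag-only sample, they were incubated for 30 min at room temperature with 200 nmole of a random double-stranded 16-mer DNA library in Tris/NaCl/DTT/glycerol buffer, then washed, crosslinked (0.1% formaldehyde), proximity-ligated, PCR-amplified and sequenced on an Illumina NextSeq500. The binding signal of each hexamer is its read frequency for a factor divided by its frequency for the tag-only sample.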
# ELK1 = molecular target: T2, ELK1 (Homo sapiens, UniProt P19419 1-428); details: protein: recombinant; tags: N-terminal GST; dsDNA, one strand shown
# T2 sequence: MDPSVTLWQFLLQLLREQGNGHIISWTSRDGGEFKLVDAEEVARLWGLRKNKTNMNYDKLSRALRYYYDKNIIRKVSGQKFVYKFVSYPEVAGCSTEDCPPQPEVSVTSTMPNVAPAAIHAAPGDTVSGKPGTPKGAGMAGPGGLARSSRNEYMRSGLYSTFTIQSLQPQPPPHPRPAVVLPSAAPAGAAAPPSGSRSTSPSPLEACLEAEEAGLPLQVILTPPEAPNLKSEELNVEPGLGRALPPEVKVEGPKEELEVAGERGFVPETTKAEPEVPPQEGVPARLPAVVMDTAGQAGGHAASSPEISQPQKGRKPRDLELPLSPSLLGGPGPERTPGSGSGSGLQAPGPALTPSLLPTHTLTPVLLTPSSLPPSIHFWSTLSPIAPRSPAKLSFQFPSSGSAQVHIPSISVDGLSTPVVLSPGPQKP
# Summary of the method: as §1
# GABPA = molecular target: T3, GABPA (Homo sapiens, UniProt Q06546 1-454); details: protein: recombinant; tags: N-terminal GST; dsDNA, one strand shown
# T3 sequence: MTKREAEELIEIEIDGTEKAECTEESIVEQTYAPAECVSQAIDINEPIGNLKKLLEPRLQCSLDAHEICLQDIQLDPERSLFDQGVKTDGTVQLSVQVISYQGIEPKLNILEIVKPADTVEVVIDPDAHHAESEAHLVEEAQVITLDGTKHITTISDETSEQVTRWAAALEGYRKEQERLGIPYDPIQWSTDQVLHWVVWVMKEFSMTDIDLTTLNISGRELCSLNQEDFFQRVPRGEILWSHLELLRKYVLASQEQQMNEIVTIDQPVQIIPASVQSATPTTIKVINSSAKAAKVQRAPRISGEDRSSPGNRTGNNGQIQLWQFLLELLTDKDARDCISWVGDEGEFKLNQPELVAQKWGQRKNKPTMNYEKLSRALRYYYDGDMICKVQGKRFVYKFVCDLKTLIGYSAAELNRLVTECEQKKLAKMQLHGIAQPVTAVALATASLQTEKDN
# Summary of the method: as §1
# ERG = molecular target: T4, ERG (Homo sapiens, UniProt P11308 1-479); details: protein: recombinant; tags: N-terminal GST; dsDNA, one strand shown
# T4 sequence: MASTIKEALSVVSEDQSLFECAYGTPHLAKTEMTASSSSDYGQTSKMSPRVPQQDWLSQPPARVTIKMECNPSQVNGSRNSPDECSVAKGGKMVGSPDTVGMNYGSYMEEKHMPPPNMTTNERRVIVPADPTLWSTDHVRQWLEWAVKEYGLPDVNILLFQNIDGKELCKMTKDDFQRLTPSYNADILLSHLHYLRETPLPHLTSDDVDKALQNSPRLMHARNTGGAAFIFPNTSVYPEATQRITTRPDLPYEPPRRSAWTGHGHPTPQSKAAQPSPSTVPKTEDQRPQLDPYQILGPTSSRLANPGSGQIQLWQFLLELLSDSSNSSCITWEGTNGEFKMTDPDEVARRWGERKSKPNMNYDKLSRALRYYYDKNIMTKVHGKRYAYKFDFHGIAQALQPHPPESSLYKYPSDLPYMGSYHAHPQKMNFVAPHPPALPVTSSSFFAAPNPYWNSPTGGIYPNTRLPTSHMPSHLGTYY
# Summary of the method: as §1
# ELF1 = ELF1 (Homo sapiens, UniProt P32519 1-619); details: protein: recombinant; tags: N-terminal GST; dsDNA, one strand shown
# Summary of the method: as §1
# EHF = molecular target: T5, EHF (Homo sapiens, UniProt Q9NZC4 1-300); details: protein: recombinant; tags: N-terminal GST; dsDNA, one strand shown
# T5 sequence: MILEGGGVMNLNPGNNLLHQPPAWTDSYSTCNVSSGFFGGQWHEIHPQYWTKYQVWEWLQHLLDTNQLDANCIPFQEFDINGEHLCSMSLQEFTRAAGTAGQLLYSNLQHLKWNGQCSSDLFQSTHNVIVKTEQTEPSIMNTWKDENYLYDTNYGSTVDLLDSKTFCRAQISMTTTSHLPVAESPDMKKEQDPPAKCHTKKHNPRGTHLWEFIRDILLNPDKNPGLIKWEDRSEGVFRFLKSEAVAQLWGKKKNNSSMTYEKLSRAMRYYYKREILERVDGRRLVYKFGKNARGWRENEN
# Summary of the method: as §1
# SPI1 = SPI1 (Homo sapiens, UniProt P17947 1-270); details: protein: recombinant; tags: N-terminal GST; dsDNA, one strand shown
# Summary of the method: as §1
# SPIB = SPIB (Homo sapiens, UniProt Q01892 1-262); details: protein: recombinant; tags: N-terminal GST; dsDNA, one strand shown
# Summary of the method: as §1
# ELK3 = molecular target: T6, ELK3 (Homo sapiens, UniProt P41970 1-407); details: protein: recombinant; tags: N-terminal GST; dsDNA, one strand shown
# T6 sequence: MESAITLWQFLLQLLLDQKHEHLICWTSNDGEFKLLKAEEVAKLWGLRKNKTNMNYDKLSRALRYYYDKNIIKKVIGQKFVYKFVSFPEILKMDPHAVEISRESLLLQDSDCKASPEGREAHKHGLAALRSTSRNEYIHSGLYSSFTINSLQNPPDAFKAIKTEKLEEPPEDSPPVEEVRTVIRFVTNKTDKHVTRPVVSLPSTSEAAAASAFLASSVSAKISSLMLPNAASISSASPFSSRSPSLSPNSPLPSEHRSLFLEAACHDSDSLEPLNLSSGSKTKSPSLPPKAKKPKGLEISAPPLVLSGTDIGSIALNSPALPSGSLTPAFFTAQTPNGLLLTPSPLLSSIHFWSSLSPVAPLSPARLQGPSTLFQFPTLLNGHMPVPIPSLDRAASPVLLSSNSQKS
# Summary of the method: as §1
# FEV = molecular target: T7, FEV (Homo sapiens, UniProt Q99581 1-238); details: protein: recombinant; tags: N-terminal GST; dsDNA, one strand shown
# T7 sequence: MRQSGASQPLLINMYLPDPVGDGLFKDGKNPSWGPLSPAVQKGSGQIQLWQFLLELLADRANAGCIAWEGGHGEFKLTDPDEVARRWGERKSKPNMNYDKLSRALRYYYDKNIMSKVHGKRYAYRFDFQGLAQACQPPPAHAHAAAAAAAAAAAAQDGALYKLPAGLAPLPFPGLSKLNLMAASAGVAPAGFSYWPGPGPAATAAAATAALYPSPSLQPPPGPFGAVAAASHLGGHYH
# Summary of the method: as §1
# ETV5 = ETV5 (Homo sapiens, UniProt P41161 1-510); details: protein: recombinant; tags: N-terminal GST; dsDNA, one strand shown
# Summary of the method: as §1
# HSF1 = HSF1 (Homo sapiens, UniProt Q00613 1-529); details: protein: recombinant; tags: N-terminal GST; chain copies: 3; dsDNA, one strand shown
# Summary of the method: as §1
# SPIC = molecular target: T8, SPIC (Homo sapiens, UniProt Q8N5J4 1-248); details: protein: recombinant; tags: N-terminal GST; dsDNA, one strand shown
# T8 sequence: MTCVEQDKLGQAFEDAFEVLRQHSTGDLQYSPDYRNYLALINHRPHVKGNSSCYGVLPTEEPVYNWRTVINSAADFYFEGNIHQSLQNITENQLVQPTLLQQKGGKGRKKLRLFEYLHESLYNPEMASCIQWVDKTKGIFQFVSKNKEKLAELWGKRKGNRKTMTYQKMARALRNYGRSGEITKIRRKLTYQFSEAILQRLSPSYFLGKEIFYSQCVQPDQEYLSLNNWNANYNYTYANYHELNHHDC
# Summary of the method: as §1
# ELF4 = ELF4 (Homo sapiens, UniProt Q99607 1-663); details: protein: recombinant; tags: N-terminal GST; dsDNA, one strand shown
# Summary of the method: as §1
# ELK4 = molecular target: T9, ELK4 (Homo sapiens, UniProt P28324-2 1-405); details: protein: recombinant; tags: N-terminal GST; dsDNA, one strand shown
# T9 sequence: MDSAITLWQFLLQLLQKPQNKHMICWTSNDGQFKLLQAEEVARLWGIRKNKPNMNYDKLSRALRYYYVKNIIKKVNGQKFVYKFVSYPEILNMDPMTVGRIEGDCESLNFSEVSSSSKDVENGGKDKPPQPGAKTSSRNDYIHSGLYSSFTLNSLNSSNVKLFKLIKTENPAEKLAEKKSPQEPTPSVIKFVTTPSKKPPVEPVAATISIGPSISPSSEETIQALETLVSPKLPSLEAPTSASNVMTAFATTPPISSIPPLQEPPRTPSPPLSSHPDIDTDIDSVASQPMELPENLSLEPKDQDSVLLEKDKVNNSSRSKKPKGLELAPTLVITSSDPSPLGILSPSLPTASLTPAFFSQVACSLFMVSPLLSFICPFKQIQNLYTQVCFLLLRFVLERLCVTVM
# Summary of the method: as §1
# ETV2 = molecular target: T10, ETV2 (Homo sapiens, UniProt O00321 1-342); details: protein: recombinant; tags: N-terminal GST; dsDNA, one strand shown
# T10 sequence: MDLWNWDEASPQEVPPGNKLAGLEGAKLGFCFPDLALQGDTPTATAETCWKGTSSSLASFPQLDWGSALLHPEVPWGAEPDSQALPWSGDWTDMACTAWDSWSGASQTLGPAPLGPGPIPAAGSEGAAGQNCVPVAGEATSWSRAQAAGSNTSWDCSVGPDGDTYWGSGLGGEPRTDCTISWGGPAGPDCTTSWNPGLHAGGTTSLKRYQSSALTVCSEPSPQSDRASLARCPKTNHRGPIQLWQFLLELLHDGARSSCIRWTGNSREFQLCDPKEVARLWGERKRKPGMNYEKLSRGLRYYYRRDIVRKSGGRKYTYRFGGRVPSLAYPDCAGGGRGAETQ
# Summary of the method: as §1
# ELF3 = molecular target: T11, ELF3 (Homo sapiens, UniProt P78545 1-371); details: protein: recombinant; tags: N-terminal GST; dsDNA, one strand shown
# T11 sequence: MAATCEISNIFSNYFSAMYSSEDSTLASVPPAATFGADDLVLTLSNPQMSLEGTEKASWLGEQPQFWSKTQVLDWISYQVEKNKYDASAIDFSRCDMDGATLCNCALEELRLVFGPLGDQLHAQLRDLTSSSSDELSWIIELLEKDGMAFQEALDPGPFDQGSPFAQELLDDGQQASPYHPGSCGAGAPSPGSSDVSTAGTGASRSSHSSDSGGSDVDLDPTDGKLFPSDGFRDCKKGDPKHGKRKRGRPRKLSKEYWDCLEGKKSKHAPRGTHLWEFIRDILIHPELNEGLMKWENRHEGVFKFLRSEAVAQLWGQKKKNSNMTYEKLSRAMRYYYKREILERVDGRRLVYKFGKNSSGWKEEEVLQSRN
# Summary of the method: as §1
# CRX = CRX (Homo sapiens, UniProt O43186 1-299); details: protein: recombinant; tags: N-terminal GST; dsDNA, one strand shown
# Summary of the method: as §1
# ETV1 = ETV1 (Homo sapiens, UniProt P50549 1-477); details: protein: recombinant; tags: N-terminal GST; dsDNA, one strand shown
# Summary of the method: as §1
# Sequence of SPIB (Q01892 whole entry): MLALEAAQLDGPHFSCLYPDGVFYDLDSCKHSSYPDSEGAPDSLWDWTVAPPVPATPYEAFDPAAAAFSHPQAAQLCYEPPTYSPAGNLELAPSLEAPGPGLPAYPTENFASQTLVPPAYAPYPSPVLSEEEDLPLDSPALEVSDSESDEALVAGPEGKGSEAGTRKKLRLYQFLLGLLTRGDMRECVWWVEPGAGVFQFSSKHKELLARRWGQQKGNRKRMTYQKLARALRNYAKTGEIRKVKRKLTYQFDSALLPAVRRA
# Sequence of HSF1 (Q00613 whole entry): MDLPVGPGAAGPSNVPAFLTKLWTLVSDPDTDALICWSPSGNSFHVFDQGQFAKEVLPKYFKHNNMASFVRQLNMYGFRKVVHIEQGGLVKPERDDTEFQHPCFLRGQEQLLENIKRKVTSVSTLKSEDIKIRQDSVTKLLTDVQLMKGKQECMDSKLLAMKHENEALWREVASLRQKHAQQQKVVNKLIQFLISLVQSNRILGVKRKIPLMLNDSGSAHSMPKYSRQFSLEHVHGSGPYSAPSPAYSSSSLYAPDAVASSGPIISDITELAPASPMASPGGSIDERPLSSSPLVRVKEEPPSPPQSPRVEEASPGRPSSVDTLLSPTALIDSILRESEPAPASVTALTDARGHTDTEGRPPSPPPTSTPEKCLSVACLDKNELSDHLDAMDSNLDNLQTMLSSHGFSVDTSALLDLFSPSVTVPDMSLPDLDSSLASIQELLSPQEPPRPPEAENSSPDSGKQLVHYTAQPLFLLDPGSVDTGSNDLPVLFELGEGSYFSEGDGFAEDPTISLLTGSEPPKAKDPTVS
# Sequence of ELF4 (Q99607 whole entry): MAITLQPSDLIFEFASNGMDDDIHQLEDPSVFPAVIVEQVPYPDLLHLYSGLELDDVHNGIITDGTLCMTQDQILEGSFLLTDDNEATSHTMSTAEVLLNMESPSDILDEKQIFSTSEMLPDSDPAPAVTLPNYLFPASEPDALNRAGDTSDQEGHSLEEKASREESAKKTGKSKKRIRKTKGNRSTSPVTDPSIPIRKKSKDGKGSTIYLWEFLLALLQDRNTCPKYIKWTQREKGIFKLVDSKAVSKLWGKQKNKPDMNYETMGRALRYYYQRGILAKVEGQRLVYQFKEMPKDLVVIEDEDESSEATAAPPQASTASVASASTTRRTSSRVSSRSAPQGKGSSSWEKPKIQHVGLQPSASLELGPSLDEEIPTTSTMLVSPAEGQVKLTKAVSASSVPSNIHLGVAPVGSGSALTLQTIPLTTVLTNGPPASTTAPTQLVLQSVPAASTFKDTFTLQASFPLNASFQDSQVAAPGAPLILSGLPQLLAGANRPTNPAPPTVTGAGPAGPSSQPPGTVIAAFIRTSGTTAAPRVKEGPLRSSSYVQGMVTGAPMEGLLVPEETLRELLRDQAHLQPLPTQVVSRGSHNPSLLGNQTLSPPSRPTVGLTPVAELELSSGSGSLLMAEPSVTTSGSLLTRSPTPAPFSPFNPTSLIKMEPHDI
# Sequence of ETV1 (P50549 whole entry): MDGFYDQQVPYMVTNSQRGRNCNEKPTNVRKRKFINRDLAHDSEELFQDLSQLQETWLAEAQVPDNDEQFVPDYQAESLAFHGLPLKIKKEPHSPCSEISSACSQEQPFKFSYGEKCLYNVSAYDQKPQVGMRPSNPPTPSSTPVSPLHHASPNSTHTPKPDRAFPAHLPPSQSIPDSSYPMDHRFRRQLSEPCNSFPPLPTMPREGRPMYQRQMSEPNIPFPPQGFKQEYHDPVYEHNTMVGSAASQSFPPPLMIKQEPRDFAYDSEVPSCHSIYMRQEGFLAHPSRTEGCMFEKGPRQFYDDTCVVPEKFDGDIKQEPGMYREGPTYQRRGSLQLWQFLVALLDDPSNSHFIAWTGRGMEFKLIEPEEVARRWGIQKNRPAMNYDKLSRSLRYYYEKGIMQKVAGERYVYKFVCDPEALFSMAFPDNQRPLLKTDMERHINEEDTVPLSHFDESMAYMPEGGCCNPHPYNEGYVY
# Sequence of CRX (O43186 whole entry): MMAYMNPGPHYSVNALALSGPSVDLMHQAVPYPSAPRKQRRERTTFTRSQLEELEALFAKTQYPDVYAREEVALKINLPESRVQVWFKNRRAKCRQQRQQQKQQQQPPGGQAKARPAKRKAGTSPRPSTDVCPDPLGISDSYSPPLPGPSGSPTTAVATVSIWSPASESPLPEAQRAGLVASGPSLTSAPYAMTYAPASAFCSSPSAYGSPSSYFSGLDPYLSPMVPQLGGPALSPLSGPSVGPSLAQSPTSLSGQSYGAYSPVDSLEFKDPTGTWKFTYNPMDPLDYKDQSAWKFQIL
# Sequence of ETV5 (P41161 whole entry): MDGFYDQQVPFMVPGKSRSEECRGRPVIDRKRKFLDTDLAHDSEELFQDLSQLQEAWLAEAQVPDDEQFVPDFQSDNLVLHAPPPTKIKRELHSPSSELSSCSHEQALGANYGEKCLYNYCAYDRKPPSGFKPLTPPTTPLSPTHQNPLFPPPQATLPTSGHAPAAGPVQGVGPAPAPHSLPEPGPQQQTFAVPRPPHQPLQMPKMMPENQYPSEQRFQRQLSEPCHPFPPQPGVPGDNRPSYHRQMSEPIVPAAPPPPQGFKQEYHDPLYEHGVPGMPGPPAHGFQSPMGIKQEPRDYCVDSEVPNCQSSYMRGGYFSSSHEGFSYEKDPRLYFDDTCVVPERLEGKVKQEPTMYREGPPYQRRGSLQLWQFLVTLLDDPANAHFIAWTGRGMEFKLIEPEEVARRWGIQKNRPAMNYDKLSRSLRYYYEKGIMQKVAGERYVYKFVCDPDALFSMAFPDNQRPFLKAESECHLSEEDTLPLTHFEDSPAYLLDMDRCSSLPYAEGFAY
# Sequence of ELF1 (P32519 whole entry): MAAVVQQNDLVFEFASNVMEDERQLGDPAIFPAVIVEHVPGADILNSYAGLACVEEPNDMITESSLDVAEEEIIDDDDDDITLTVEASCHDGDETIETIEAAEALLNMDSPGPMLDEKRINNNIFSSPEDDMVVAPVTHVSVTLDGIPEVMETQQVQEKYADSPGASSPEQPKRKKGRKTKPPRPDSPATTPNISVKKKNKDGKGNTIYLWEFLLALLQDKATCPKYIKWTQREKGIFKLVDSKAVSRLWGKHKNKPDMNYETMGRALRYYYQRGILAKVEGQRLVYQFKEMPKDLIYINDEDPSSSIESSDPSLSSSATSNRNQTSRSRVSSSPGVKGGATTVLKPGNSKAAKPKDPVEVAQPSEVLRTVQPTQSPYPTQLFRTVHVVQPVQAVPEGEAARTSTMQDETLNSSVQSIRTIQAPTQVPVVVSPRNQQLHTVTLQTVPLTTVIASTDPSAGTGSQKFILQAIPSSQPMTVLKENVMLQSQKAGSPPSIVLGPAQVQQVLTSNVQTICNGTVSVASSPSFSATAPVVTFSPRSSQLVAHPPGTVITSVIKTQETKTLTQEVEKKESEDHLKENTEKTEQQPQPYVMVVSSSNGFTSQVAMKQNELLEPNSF
sequence,measurement,setting,value
ATACTC,binding signal,FLI1,"1.29 fold enrichment (6-mer frequency, TF over GST control)"
same,binding signal,ELK1,"1.32 fold enrichment (6-mer frequency, TF over GST control)"
same,binding signal,GABPA,"1.48 fold enrichment (6-mer frequency, TF over GST control)"
same,binding signal,ERG,"1.3 fold enrichment (6-mer frequency, TF over GST control)"
same,binding signal,ELF1,"1.38 fold enrichment (6-mer frequency, TF over GST control)"
same,binding signal,EHF,"1.33 fold enrichment (6-mer frequency, TF over GST control)"
same,binding signal,SPI1,"1.26 fold enrichment (6-mer frequency, TF over GST control)"
same,binding signal,SPIB,"1.32 fold enrichment (6-mer frequency, TF over GST control)"
same,binding signal,ELK3,"1.3 fold enrichment (6-mer frequency, TF over GST control)"
same,binding signal,FEV,"1.27 fold enrichment (6-mer frequency, TF over GST control)"
same,binding signal,ETV5,"1.22 fold enrichment (6-mer frequency, TF over GST control)"
same,binding signal,HSF1,"1.41 fold enrichment (6-mer frequency, TF over GST control)"
same,binding signal,SPIC,"1.42 fold enrichment (6-mer frequency, TF over GST control)"
same,binding signal,ELF4,"1.25 fold enrichment (6-mer frequency, TF over GST control)"
same,binding signal,ELK4,"1.23 fold enrichment (6-mer frequency, TF over GST control)"
same,binding signal,ETV2,"1.3 fold enrichment (6-mer frequency, TF over GST control)"
same,binding signal,ELF3,"1.23 fold enrichment (6-mer frequency, TF over GST control)"
same,binding signal,CRX,"1.37 fold enrichment (6-mer frequency, TF over GST control)"
same,binding signal,ETV1,"1.28 fold enrichment (6-mer frequency, TF over GST control)"
